Compound activity as filed in PubChem BioAssay.
IL-1B inflam inh – qHTS for Inhibitors of Inflammasome Signaling: IL-1-beta AlphaLISA Primary Screen. THP-1 LPS/ATP IL-1B secretion, AlphaLISA, 16 h; active compounds read low. activity change, % at 57.5 µM. 360,000 compounds, 4.7% hits. AID 743279, 2014; in the data active means activity change below about -50%; inconclusive means mostly about -30% to -49%; further: on the % scale 0 is the no-effect control and ±100 the full control effect
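Secreted IL-1B measured by AlphaLISA bead assay after 16 h compound exposure of THP-1 cells; compounds (final up to 57.5 uM) added 1 h before LPS (250 ng/mL) and ATP (1.25 mM) stimulation; lower signal means less secretion.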
DRD3 agonist – qHTS of D3 Dopamine Receptor Agonist: qHTS; D3R DiscoveRx beta-arrestin cells, luminescence, 90 min; max activation, %; 410,000 compounds, 0.58% hits; in the data active means max activation above about 30%; further: 0% is about no effect
Target sequence (P35462 whole entry, looked up): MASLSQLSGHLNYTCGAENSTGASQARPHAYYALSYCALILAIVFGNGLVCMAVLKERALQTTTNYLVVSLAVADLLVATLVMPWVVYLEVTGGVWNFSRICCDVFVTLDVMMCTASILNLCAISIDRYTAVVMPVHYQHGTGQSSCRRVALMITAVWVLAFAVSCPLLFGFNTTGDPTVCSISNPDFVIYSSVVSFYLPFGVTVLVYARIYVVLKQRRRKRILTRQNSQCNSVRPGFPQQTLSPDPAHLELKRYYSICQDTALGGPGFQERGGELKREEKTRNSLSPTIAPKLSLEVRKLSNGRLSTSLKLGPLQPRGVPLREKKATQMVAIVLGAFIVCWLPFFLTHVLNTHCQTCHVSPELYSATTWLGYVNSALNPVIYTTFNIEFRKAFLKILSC
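Agonist mode: compounds and dopamine controls were applied to plated cells for 90 min at 37 degrees C after an overnight attachment at 1500 cells/well. Luminescent read-out followed 30 - 60 minutes at room temperature with DiscoveRx detection reagent.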
S2 tox – Viability Counterscreen for Primary qHTS for Inhibitors of ATXN expression; S2 cells (HEK-293 line with an ATXN2-luciferase reporter) viability, CellTiter-Fluor protease fluorescence, 24 h; Potency, µM (highest dose often 56.7 µM), most hits filed as cytotoxic; 400,000 compounds, 0.49% hits; AID 651635, 2014; further: potency means the concentration at half of the fitted maximal effect; nearly all actives have a fitted effect of over 40% in size
DRD3 antagonist – qHTS of D3 Dopamine Receptor Antagonist: qHTS | D3R cells, DiscoveRx beta-arrestin luminescence, antagonist mode; active compounds read low | max response, negative = inhibition, % | 360,000 compounds, 2.5% hits | AID 652054, 2013; in the data active means max response below about -50%; inconclusive means no clear call, values can overlap the other calls; further: on the % scale 0 is the no-effect control and ±100 the full control effect
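Cells expressing the human receptor were seeded at 1500 cells/well, incubated overnight at 37 degrees C in 5% CO2, then exposed to library compounds with dopamine controls for 90 minutes at 37 degrees C before luminescent detection.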
a7 integrin act – qHTS for Activators of Integrin-Mediated Alleviation for Muscular Dystrophy. AID 624291, 2012. 350,000 compounds, 0.064% hits. Potency, µM (series often up to 38.3 µM), for inactives: top-dose activation, usual class: activators. alpha7betagal myoblasts, beta-gal FDG fluorescence, 48 h;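 further: potency means the concentration at half of the fitted maximal effect; 100% = response of the positive control SU9516; nearly all actives have a fitted effect of over 60% in size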
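Alpha7betagal+/- myoblasts (passage 13) were plated 16-24 hr, then exposed to compounds (1:260 dilution of DMSO stock) for 48 hours at 37C. After MPER lysis, β-galactosidase reporter activity was read as FDG fluorescence (ex 480/em 540) after 30 minutes.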
ATXN2 expr inh – Primary qHTS for Inhibitors of ATXN expression. HEK-293 ATXN2-luciferase reporter, luminescence, 24 h. Potency, µM (doses to about 57 µM), without a hit: at the highest dose activity change, negative = inhibition, most hits filed as inhibitors. 360,000 compounds, 0.72% hits; further: potency means the concentration at half of the fitted maximal effect; on the % scale 0 is the no-effect control and ±100 the full control effect; nearly all actives have a fitted effect of over 55% in size
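qHTS (up to 57 uM final) was run with 24 h compound exposure of reporter cells at 37 °C. Each well was multiplexed: SteadyGlo luminescence measured ATXN2-luciferase expression after a fluorogenic Gly-Phe-AFC viability readout (25 uM final).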
Numbers without * were called inactive; i = inactive; ? = inconclusive; . = no result given; [ ] = another dose, or the depositor's remark. Sampled rows, rich in hits. Any-hit rate of the full collection: about 7%. Unless noted, the call rests on the fitted dose curve; in most records, active means well fitted curve in the direction sought with a large enough effect; inconclusive means small, poorly fitted or top-dose-only effect, or another doubt; inactive means no such curve, though single readings can be large; an effect the other way counts as inactive or inconclusive.

SMILES	IL-1B inflam inh	DRD3 agonist	S2 tox	DRD3 antagonist	a7 integrin act	ATXN2 expr inh
CC(C)(C)c1cc(CN2CCN(CCO)CC2)cc(C(C)(C)C)c1O	-1.3	-32.6	i	-81.8*	-44.6%	-6.3%
COc1cc(OC)cc(C(=O)OCC(=O)Nc2cccc(S(=O)(=O)NC3=NCCCCC3)c2)c1	7.7	4.4	i	9.0	-6.4%	8.6%
C#CC[N+](C)(C)CCCCCCCC	-54.3*	9.3	i	6.4	-14.4%	-14.1%
COC(=O)c1ccc2c(c1)C(C)(C)C(/C=C/c1ccccc1O)=[N+]2C	-100.3*	-44.1	7.94µM*	?	-63.1%	3.55µM*
CCOC(=O)c1cccc(NC(=O)/C=C/c2cccc([N+](=O)[O-])c2)c1	-9.7	1.7	i	-12.2	-11.3%[7.66 µM]	-13.9%
COc1cccc(C(O)c2nccn2Cc2ccccc2)c1OC (centres undefined)	-6.0	-1.4	i	3.4	6.9%	.
CCOc1ccc(C2NC(=O)NC(C)=C2C(=O)OCc2ccccc2)cc1 (centres undefined)	?	1.6	i	-11.6	11.3%	-20.4%
Cc1cc(C)c(C(O)c2ncc(-c3ccccc3C)[nH]2)c(C)c1 (centres undefined)	-26.0	-8.6	i	-55.9*	.	-14.4%
CN(CCC1CCCCO1)C(=O)c1cc(COc2ccc(F)cc2F)on1 (centres undefined)	10.6	-2.2	i	-19.8	-8.7%	2.1%
COc1c2ccoc2c(OC[C@@H](OC(C)=O)C(C)(C)O)c2oc(=O)ccc12	1.5	48.1*	i	30.3	35.3%	-6.1%
CN1CCN(CCCN2c3ccccc3Sc3ccccc32)CC1	.	-26.0	?	.	.	.
COc1ccc(C(=O)CCC(=O)N2CCN(c3cccc(Cl)c3)CC2)cc1	-28.3	-1.0	?	17.2	-5.3%	?
COc1ccc(/C=C/C(=O)OCC(=O)Nc2cccc(S(=O)(=O)NC3=NCCCCC3)c2)cc1	-69.6*	-1.2	i	-10.2	10.3%	-6.6%
COc1ccc(NC(=O)c2cc(-c3cc(F)ccc3OC(C)C)n[nH]2)c(OC)c1	-11.6	1.3	i	42.5	.	-4.5%
CC1(C(=O)NCc2ccccc2)Cc2c(-c3ccccc3)ccnc2O1 (centres undefined)	0.0	-13.8	i	?	.	11.6%
CC(=O)Nc1ccc(/C=C2\CCc3ccccc3C2=O)cc1	-96.1*	4.9	i	17.5	3.3%	51.2%
COc1ccc(Nc2nnc(-n3nc(C)cc3C)c3ccccc23)cc1	.	-6.1	i	.	.	3.5%
CC(=O)Nc1cccc(-c2ccnc3c2CC(C)(C(=O)Nc2ccc(Cl)c(C(F)(F)F)c2)O3)c1 (centres undefined)	-66.8*	-2.0	i	12.8	.	?
COc1cccc(NC(=O)Cn2nnc(C(=O)NCc3ccc4c(c3)OCO4)c2N)c1	29.7	7.3	i	-8.7	0.0%	0.6%
O=C(Nc1ccccc1)Nc1ncc([N+](=O)[O-])s1	-87.3*	-13.7	22.4µM*	?	-75.3%	?
CCOC(=O)/C(C#N)=C1/SC(CC)C(=O)N1c1ccc(C)cc1 (centres undefined)	29.1	11.2	i	-57.2*	8.9%	4.1%
COc1ccc(C(=O)Nc2ccc(C)cc2C(=O)c2ccccc2)cc1	-73.5*	-2.3	i	0.0	7.1%	-7.9%
Cc1nc(N)sc1C(=O)N/N=C/c1ccc([N+](=O)[O-])cc1	1.4	7.4	i	3.5	6.9%	-25.1%
CC(C)(CO)Nc1nc(Cl)nc(NC2CCCCC2)n1	12.4	34.2*	i	-20.9	35.2%	.
NS(=O)(=O)c1ccc(NC(=S)NCc2ccccc2Cl)cc1	-2.9	-7.8	i	-67.8*	6.9%	-4.4%
SMILES	IL-1B inflam inh	DRD3 agonist	S2 tox	DRD3 antagonist	a7 integrin act	ATXN2 expr inh
CC(C)(c1ccccc1)c1ccc(OCC(O)CNC2CCN(Cc3ccccc3)CC2)cc1 (centres undefined)	-102.1*	-15.1	?	?	-22.5%	?
CCCCC(O)(c1ccc(CC)cc1)C(CN1CCOCC1)c1ccccc1 (centres undefined)	-53.7*	0.8	i	0.0	-47.8%	-20.7%
CC(=O)c1cccc(OCC(=O)N2CCN(c3ccc(C(F)(F)F)cn3)CC2)c1	-2.2	1.4	i	4.9	-30.7%	-31.6%
Cc1ccc(N2C(=O)CSC23C(=O)N(CC(=O)Nc2ccccc2F)c2ccccc23)cc1C (centres undefined)	.	-0.3	i	.	.	11.5%
COc1cccc(NC(=O)CSc2nc3ccccc3c(=O)n2CCCC(=O)NCC2CCCO2)c1 (centres undefined)	-3.0	3.7	i	12.5	10.2%	3.4%
CC(=O)c1ccc(N2C(=O)N(CC(=O)c3ccc(F)cc3)c3ccccc3S2(=O)=O)cc1	.	-9.7	i	.	.	1.5%
C/C(=N\NC(=O)CCCNc1ccc(C)cc1)c1ccccn1	11.6	-4.0	i	-1.9	-10.0%	28.2µM*
O=C(CCCc1c[nH]c2ccccc12)Nc1ccc2ccccc2c1	-85.2*	-0.4	.	10.2	-12.8%	59.5%
Cc1ccc(NC(=O)[C@@H](C)NC(=O)[C@@H]2Cc3ccccc3CN2)cc1	-14.0	2.7	i	-6.0	18.1%	.
COc1cc2ccccc2cc1C(=O)NC1CCCC1	-16.1	1.5	i	11.1	16.9%	48.5%
COc1cc2c(cc1OC)CN(C(=O)c1ccc(N3CCCC3)c([N+](=O)[O-])c1)CC2	-55.8*	13.9	?	22.7	-25.1%	-21.5%
Cc1occc1-c1nnc(SCC(=O)c2ccc(Cl)cc2)n1C	-13.8	-12.2	i	-55.6*	0.5%	0.9%
O=S(=O)(c1cccs1)N1CCN(CCc2ccccc2)CC1	0.9	-14.7	i	-19.1	8.2%	-10.3%
CC[N+]1(C)CCC(O)(/C=C/c2ccccc2)C(C(=O)/C=C/c2ccccc2)C1 (centres undefined)	-102.3*	-29.7	.	0.0	-52.3%	?
Cc1cccc(S(=O)(=O)NC(=O)C2(C)CCN2C(=O)C2(c3ccc(Cl)cc3)CCC2)c1 (centres undefined)	38.1	1.7	i	22.5	.	10.4%
COc1ccc(C(=O)/C=C/Nc2ccccn2)c(OC)c1	-63.0*	-14.4	?	-13.5	22.9%	47.9%
CCOC(=O)/C(C#N)=C1/C=CN(c2ccc(C)cc2)C=N1	-1.6	0.5	i	3.8	-19.2%	47.7%
Cc1c(C(=O)Nc2ccc(Cl)cc2)c2ccccn2c1C(=O)c1ccc(F)cc1	0.0	-1.2	?	0.8	28.1%	?
Cn1c(Oc2ccc(F)cc2)c(C=O)c2ccccc21	-92.3*	-30.0	i	?	21.3%	-8.5%
Fc1ccc(C2CCNCC2COc2ccc3c(c2)OCO3)cc1 (centres undefined)	-97.1*	-0.1	?	-10.0	-73.3%	?
CCOC(=O)c1sc2ncn(/N=C/c3ccc(O)c(OC)c3)c(=O)c2c1C	-2.3	0.9	?	16.7	3.0%	.
